# Screen size: about 320,000 compounds; about 2,100 (0.66%) were called active. About 53% were inconclusive and are not listed. Calls follow the shape of the dose curve; as a rule, active = well fitted inhibition curve with a large enough effect in the signal ratio, with a control signal flat (not every such curve was filed as active); inconclusive = small, poorly fitted or top-dose-only effect, or effect the other way, or a change in a side signal; inactive = flat fitted curve, though single readings scatter; the % refers to the signal ratio. The full list was thinned out, with actives kept by preference.
# Experiment: qHTS Assay for Lipid Storage Modulators in Drosophila S3 Cells;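 as to cell number change: cells counted by Cell Tracker Red CMTPX staining in the red channel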; as to lipid storage change, negative = inhibition: % is scaled to controls: 0 for no effect and ±100 for the full control effect
# Details: BODIPY lipid droplet fluorescence, 18-24 h, cells fed with added oleic acid; cell number change: measured here: cell count max response; series mostly up to 46.1 µM; lipid storage change, negative = inhibition: at the top concentration
# How it was run: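 Drosophila S3 cells loaded with oleic acid (400 uM, as added) and compounds at several concentrations; lipid droplets imaged by 488-nm laser-scanning cytometry, 500–530 nm intensity and object ratio to cell channel. Percent activity normalized to 20 uM Triacsin C.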
# Potency is read from the fitted curve at half-maximal effect.
SMILES,"lipid storage change, negative = inhibition",cell number change,Potency,outcome
CC(C)(CNC(=O)c1cc([N+](=O)[O-])ccc1N1CCC(Cc2ccccc2)CC1)N1CCOCC1,–,7.52%,20600 nM (active),–
COc1ccccc1C(=O)COC(=O)c1ccc(Cl)nc1,2.34% (inactive),-5.19%,–,–
Cc1cc(N=Nc2c(O)c3ccccc3[nH]c2=O)ccc1N=Nc1ccc(C(=O)N(C)C)cc1,–,-11.6%,20600 nM (active),–
COc1ccc(Nc2ccncc2[N+](=O)[O-])cc1,4.18% (inactive),12.3%,–,–
CNC(=O)Nc1cccc(C(F)(F)F)c1,10.6% (inactive),3.39%,–,–
CCN1C(=O)[C@H]2[C@@H](c3ccc(-c4ccc5c(c4)OCO5)cc3)N3CCC[C@@]3(C(=O)OC)[C@H]2C1=O,13.4% (inactive),-27.4%,–,–
CC(=O)Nc1cccc(C(=O)NC2CCCc3c2cnn3-c2ccc(C(C)(C)C)cc2)c1 (configuration not stated),-8.75% (inactive),-22.8%,–,–
COc1ccc(NC(=O)C(c2ccc(OC)cc2)N(C)C(=O)Cc2cccs2)cc1 (configuration not stated),19.6% (inactive),9.03%,–,–
CC(=O)N1N=C(c2c(-c3ccccc3)c3cc(C)ccc3[nH]c2=O)CC1c1ccco1 (configuration not stated),–,–,–,inactive
CCOC(=O)N1CCC(NC(=O)c2ccc(CO)c(C(=O)NC3CCN(C(=O)OCC)CC3)c2)CC1,5.33% (inactive),–,–,–
CCOC(=O)/C(C#N)=C/c1cc2cc(C)c(C)cc2nc1Cl,18.6% (inactive),-0.849%,–,–
COc1ccc(OC)c(NC(=O)CN(Cc2ccc(F)cc2)C2CCCCC2)c1,–,6.76%,291 nM (active),–
COc1ccc(C(C)=O)cc1COC(=O)c1cc(C)oc1C,16.1% (inactive),-12.2%,–,–
CCC(C(=O)N(C(C)C)C(C)C)c1ccccc1 (configuration not stated),16.1% (inactive),4.75%,–,–
CC(C)NC(=O)CCCOc1ccc(Cl)cc1Cl,–,5.02%,–,inactive
CCn1nc(C)c(CN2CCCC(CO)(Cc3ccccc3)C2)c1C (configuration not stated),-2.88% (inactive),6.82%,–,–
CC(=O)c1cccc(NC(=O)COC(=O)c2ccc(S(C)(=O)=O)c([N+](=O)[O-])c2)c1,-16.9% (inactive),-10.3%,–,–
Cc1nn(Cc2ccccc2Cl)c(C)c1NC(=O)CCCn1nc(C)c([N+](=O)[O-])c1C,8.88% (inactive),-4.35%,–,–
O=C(NCCS(=O)(=O)N1CCN(c2ccc(F)cc2)CC1)C1CC(=O)N(c2ccccc2)C1 (configuration not stated),–,4.61%,–,inactive
CCN(CC(=O)Nc1ccccc1C(F)(F)F)C(=O)c1ccc(=O)n(Cc2ccccc2)n1,7.12% (inactive),22.5%,–,–
Cc1ccc(S(=O)(=O)NCc2ccccc2)cc1C(=O)N1CCCCCCC1,-14.6% (inactive),-10.2%,–,–
CCOC(=O)c1sc(NC(=O)c2ccoc2C)c(C(N)=O)c1C,–,-15.9%,731 nM (active),–
Cc1ccccc1-c1nc2sc3c(c2c(=O)o1)CCC3,2.37% (inactive),4.59%,–,–

SMILES,"lipid storage change, negative = inhibition",cell number change,Potency,outcome
CCn1c(=O)c2cc(C(=O)N(C)CC(OC)OC)sc2c2ccccc21,2.97% (inactive),7.22%,–,–
CCCC1(c2ccccc2)NC(=O)N(CC(=O)c2[nH]c(C)c(C(=O)OCC)c2C)C1=O (configuration not stated),–,-26.5%,8200 nM (active),–
Cc1cccc(N2C(=O)CC(N(C(=O)c3ccco3)c3cccc(C)c3)C2=O)c1 (configuration not stated),-2.05% (inactive),1.21%,–,–
COc1ccc(C(=O)N/N=C(\C)CC(=O)Nc2cccc(C(F)(F)F)c2)cc1,-0.39% (inactive),-2.05%,–,–
CC(=Nc1ccc(O)cc1)c1sc2ccccc2c1O,4.99% (inactive),0.835%,–,–
C/C(=C\C(=S)Nc1ccccc1)Nc1ccccc1,–,-10.3%,–,inactive
CC(C)=C(NC(=O)c1ccccc1)C(=O)NC(Cc1ccccc1)C(=O)O (configuration not stated),–,-15%,1160 nM (active),–
CCCCNCCOCCSc1ccc(Cl)cc1,-18.9% (inactive),-17.4%,–,–
CC1(C)CC(=O)C(CC(=O)NC(=O)NCc2ccccc2)=C(O)C1,0.0826% (inactive),9.3%,–,–
Cc1ccc(NC(=O)CSc2ccc3nnc(-c4cccnc4)n3n2)cc1,-24.5% (inactive),-9.27%,–,–
O=C(Nc1ccccc1)c1ccc(S(=O)(=O)N2CCCCC2)cc1,1.31% (inactive),-9.41%,–,–
O=C1NC(N2CCOCC2)=N/C1=C/c1ccc2c(c1)OCO2,5.19% (inactive),–,–,–
CCCOc1ccc(C(=O)O/N=C(\CC)c2ccc(C)cc2)cc1,17.6% (inactive),8.23%,–,–
CC1(C)CC(=O)N(c2ccccc2)C1(C)O (configuration not stated),–,6.8%,164 nM (active),–
CC1CCC2(CC1)NC(=O)N(CC(=O)Nc1ccc3c(c1)CCC3)C2=O (configuration not stated),13% (inactive),-0.637%,–,–
Cc1ccc2c(CN3CC(C)CC(C)C3)cc(=O)oc2c1 (configuration not stated),–,4.5%,1160 nM (active),–
CC1CN(Cc2cc(=O)oc3cc(O)c(Cl)cc23)CC(C)O1 (configuration not stated),–,-11.3%,1640 nM (active),–
CCOc1ccc(NC(=O)C2CCCN(S(=O)(=O)c3ccc4[nH]c(=O)ccc4c3)C2)cc1 (configuration not stated),–,23.6%,20600 nM (active),–
O=C(COc1ccc(/C=N/NC(=O)c2ccccc2O)cc1)Nc1ccccc1,9.4% [at 9.22 µM] (inactive),-17.8%,–,–
Cc1cc(NC(=O)c2cccc(F)c2)no1,-3.93% (inactive),9.9%,–,–
COc1ccc(NS(=O)(=O)c2cc(NC(=O)COc3ccccc3F)ccc2OC)cc1,–,-1.34%,1640 nM (active),–
O=C(Nc1ccc(N2CCOCC2)cc1)C1CC(=O)N(c2ccc(F)cc2)C1 (configuration not stated),-18.1% (inactive),18.8%,–,–

# From PubChem BioAssay AID2685 (National Center for Advancing Translational Sciences (NCATS), 2010)
